# High-throughput results: PubChem BioAssay, several laboratories
# SSB-PriA inh – inhibitors of Klebsiella pneumoniae PriA binding to SSB C-terminal tail. inhibition, % at 33 µM. AlphaScreen SSBct-PriA binding, biotinylated peptide. 430,000 tested, 0.6% active; in the data active means inhibition mostly above about 37%, no sharp cut-off; inactive means mostly below about 20%;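 further: plate controls were negative control peptide for no effect and reference peptide for full effect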
# ugtP null kill – compounds lethal to S. aureus RN4220 ugtP deletion mutant. OD600 growth, 16 h. growth inhibition, % (no concentration beside the values). 330,000 tested, 0.54% active; in the data active means growth inhibition above about 68%;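 further: plate controls were untreated wells for no effect and antibiotic for full effect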
# Sa RN4220 lethal – kills Staphylococcus aureus RN4220. 330,000 tested, 0.33% active. S. aureus RN4220 growth, OD600, 16 h. inhibition, % (concentration not given with the values); in the data active means inhibition above about 85%;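 further: plate controls were untreated cells for no effect and reference antibiotic for full effect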
# Starred values were filed as active, the others as inactive; . = not tested or not shown. The list is not random: actives were taken first. Their share in the collection is about 1%.
SMILES,SSB-PriA inh,ugtP null kill,Sa RN4220 lethal
Clc1cccc(CSc2nnc(-c3c[nH]c4ccccc34)o2)c1,-0.4,-6.8,3.7
O=C(CSc1ccc(-n2cnc(-c3ccccc3)c2)nn1)NCc1ccc(F)cc1,2.0,.,.
O=C(NCc1cccs1)N1CCC(c2nnc(-c3ccsc3)o2)CC1,-4.0,.,.
CC(=NN1CCN(Cc2ccccc2Cl)CC1)c1ccc([N+](=O)[O-])cc1,38.5*,.,.
CCn1c(O)c(C2=c3ccccc3=NC2=O)c2cc(Br)ccc21,1.6,100.7*,99.8*
COc1ccccc1-c1cc(C(F)(F)F)nc(N2CCCCC2)n1,-115.8,20.2,2.2
O=C(CCc1csc(NC(=O)Nc2ccccc2)n1)NCCc1c[nH]c2ccccc12,21.0,.,.
COc1ccc2nc3cccc(OC)c3nc2c1,9.8,8.2,11.2
Cc1ccc(C)c2sc(N3CCN(C(=O)c4ccc(Cl)s4)CC3)nc12,-14.0,.,.
CCCCn1c(NC(=O)c2ccccc2)c(C#N)c2nc3ccccc3nc21,56.2*,38.0,54.1
O=S(=O)(NCCOc1ccccc1)c1ccccc1C(F)(F)F,-15.0,.,.
Cn1nc(C(=O)NCc2cc(-c3ccco3)on2)ccc1=O,-8.0,.,.
COc1ccccc1NC(=O)Nc1cc(N2CCN(Cc3ccccc3)CC2)ncn1,-10.0,.,.
CCOC(=O)Cc1csc(NC(=O)C2CCN(c3ccc(-c4ccco4)nn3)CC2)n1,2.0,.,.
c1ccc(-c2sc3ccccc3c2-c2ccc(OCCN3CCOCC3)cc2)cc1,11.2,.,.
Cc1ccc(-c2csc(/C(C#N)=N/Nc3ccc(Cl)cc3Cl)n2)cc1,1.0,.,.
Oc1cc(NCc2ccc(F)cc2)cc2cccnc12,29.2,-12.6,7.6
Cc1ccc(C)c(CC(=O)Nc2nnc(-c3ccno3)o2)c1,56.0*,.,.
O=C(c1ccco1)N1CCc2ccc(NS(=O)(=O)c3cccs3)cc2C1,-5.0,.,.
CCc1c(C#N)c(SCC(=O)Nc2ccc(-c3nc4ccccc4s3)cc2)nc2c1C(=O)CC(C)(C)C2,-5.0,.,.
CSc1cccc(C(=O)N(CCn2cccn2)c2nc3c(Cl)cccc3s2)c1,-9.0,.,.
COc1ccc(Br)cc1C1NC(=O)NC1=O (stereo not drawn),47.0*,.,.
Cc1ccc(NC2=C(NC(=O)c3ccccc3)C(=O)c3ccccc3C2=O)cc1Cl,17.5,88.4*,86.0*
CCN1CCCc2cc(CCNC(=O)c3ccc(C(F)(F)F)cc3)ccc21,27.0,.,.
Cc1nc2c([nH]1)C[C@@H](C(=O)Nc1ccncc1)CC2,-8.0,.,.
SMILES,SSB-PriA inh,ugtP null kill,Sa RN4220 lethal
COc1cc(C(=O)NCc2ccc3c(c2)OCO3)ncn1,-6.0,.,.
Cc1c(NC(=O)C2CCN(c3cc(C4CC4)ncn3)CC2)c(=O)n(-c2ccccc2)n1C,2.0,.,.
Cc1cccc(CSC(Nc2ccc(F)cc2)=C(C#N)C#N)c1,-10.3,97.4*,99.9*
O=C(Nc1ccncc1)Nc1cccc(C(F)(F)F)c1,-3.8,-26.5,-16.5
CN(C)c1ccc(C(=O)N2CCC(Cn3ccnc3-c3ccccc3)CC2)cc1,19.0,.,.
CN(C)CCCN(C(=O)CSc1ccc(Cl)cc1)c1nc2ccc([N+](=O)[O-])cc2s1,17.0,.,.
COc1ccc(C)cc1Nc1n[n+](-c2ccccc2)c(-c2ccc(N(C)C)cc2)s1,26.5,10.4,-1.7
O=C(c1ccccc1C(F)(F)F)N1CCC(c2nnc(-c3ccco3)s2)CC1,-5.0,.,.
CNCc1nc(CCOC)no1,-4.0,.,.
O=C(CSC1=Nc2cccnc2Nc2ccccc21)Nc1cc(Cl)ccc1Cl,30.0,.,.
COc1ccccc1-c1sc2ccccc2c1-c1ccc(O)cc1,1.8,93.3*,-21.9
COc1ccc(S(=O)(=O)NCCCn2nc(-c3ccc(F)cc3)ccc2=O)cc1F,-5.0,.,.
COc1ccccc1C1=NNC(=Nc2cccc(S(=O)(=O)N(C)C)c2)SC1,42.7*,8.2,-3.0
COc1ccc(-n2c(C)nc3ccc(NC(=O)Cc4cccs4)cc3c2=O)cc1,5.0,.,.
Cc1cc(C)c2sc(NC(=O)CCS(=O)(=O)c3ccc(Cl)cc3)nc2c1,6.0,.,.
O=C(NCc1cc(-c2ccco2)on1)c1ccc(Br)o1,39.0*,.,.
Nc1nc2c3c(ccc2s1)CCCC3,4.0,.,.
CS(=O)(=O)c1ccc(C(=O)N(CCCn2ccnc2)c2nc3ccccc3s2)cc1,-1.0,.,.
O=c1[nH]c2nc(NCc3cccc(C(F)(F)F)c3)ncc2c(=O)n1Cc1ccccc1F,47.0,.,.
CCC(C)C(NC(=O)Cc1ccccc1F)C(=O)Nc1nc2ccccc2[nH]1 (stereo not drawn),-1.0,.,.
COc1ccc(Cl)cc1S(=O)(=O)NCc1ccc(C(=O)c2ccccc2)s1,9.0,.,.
COc1ccc(C(=O)Nc2nc(-c3ccccn3)cs2)cc1S(=O)(=O)N1CCOCC1,46.4*,-8.8,2.8
Cc1cc(NN=Cc2ccc(O)c(C)c2O)nc(-c2ccccc2O)n1,11.9,98.3*,99.4*
CC(C)(C)c1ccc(OCCNC(=O)c2ncn[nH]2)cc1,56.6*,-2.2,4.3
COc1cc(-c2nc3ccc(C)cn3c2Nc2ccc3c(c2)OCCO3)ccc1O,54.5*,.,.
SMILES,SSB-PriA inh,ugtP null kill,Sa RN4220 lethal
CCCN1CCCc2cc(CCNS(=O)(=O)c3ccc(OCC)c(C)c3)ccc21,56.0*,.,.
COc1cccc(-c2nnc(NC(=O)Cc3ccc(F)cc3)o2)c1,5.0,.,.
O=S(=O)(NCCOc1ccc2nnc(-c3ccccc3)n2n1)c1cccnc1,-5.0,.,.
S=C1NC(c2ccccc2)=CC(c2ccccc2)N1 (stereo not drawn),-3.7,3.1,-2.2
CC1(C)C(O)CC[C@@]2(C)C1CC[C@]1(C)C2C(=O)C=C2C3C[C@@](C)(C(=O)O)CC[C@]3(C)CC[C@]21C (stereo partly drawn),.,87.0*,6.5
CN(C)CCN(C(=O)c1ccc(C(=O)c2ccccc2)cc1)c1nc2cc3c(cc2s1)OCCO3,48.5*,10.6,0.0
Cc1ccc(C(=O)Nc2nnc(-c3cccc(S(C)(=O)=O)c3)o2)c(C)c1,-17.0,.,.
Cc1nnc(SCC(=O)c2ccccc2)c2c1cnn2-c1ccc(F)cc1,-9.0,.,.
O=C(CC=NOCc1ccc(Cl)cc1Cl)c1ccc(Cl)cc1,-14.0,-2.1,6.1
CCCCC(=O)NC(=S)Nc1ccc(S(=O)(=O)N2CCCC2)cc1,-4.3,93.6*,5.3
Fc1ccc(-c2c[nH]c(=S)n2Cc2ccccc2)cc1,8.3,-0.2,0.8
CCOc1ccc(Nc2ccnc3cc(Cl)ccc23)cc1,-1.2,7.1,3.0
COc1ccc(/C=C2/SC(=S)N(NS(=O)(=O)c3ccccc3)C2=O)cc1,0.2,53.2,36.7
COc1ccc(-[n+]2c(C)cc(/C=C3\Sc4ccccc4N3C)cc2C)cc1,.,100.5*,99.7*
COc1ccccc1C(=O)NC1CCN(C(=O)c2cn(-c3cccc(F)c3)nn2)CC1,-10.0,.,.
COc1cc(OC)c(NC(=O)Cn2ncn3nc(-c4ccccc4)cc3c2=O)cc1Cl,-6.0,.,.
CCCOc1ccc(C(=O)ON=C(CC)c2ccc(C)cc2)cc1,-17.1,93.3*,-2.1
COc1ccc(Nc2nc(-c3cc(C)oc3C)cs2)cc1F,8.0,.,.
COc1ccc2nc(-c3cccc(NS(=O)(=O)c4ccc(OC)c(F)c4)c3)cn2n1,-2.0,.,.
